This is a sample that favours compounds with a hit; in the whole collection about 2.2% have one here.
Myeloid diff MLP: induction of myeloid progenitor differentiation, primary screen, cell-based, flow cytometry, MLPCN library; ER-HoxA9 myeloid progenitors, lysozyme-GFP differentiation; calls only at 10 µM; 360,000 tested, 1% active; AID 624256, 2012;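 active = normalized GFP-positive differentiation at or above the plate's own cutoff, the solvent-only control mean plus 3 SD; inconclusive = no clear call, values can overlap the other calls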;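 also: cells exposed to compound for four days before flow analysis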
Cardio protect: cardioprotection against H2O2-induced cell death, primary screen, uHTS, H9c2 cells, ATPLite luminescence. H9c2 cardiomyocytes, H2O2 injury protection, 2 h. protection from H2O2 cell death, % at 20 µM. 360,000 tested, 0.63% active;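 active = compounds giving at least 50% protection of heart cells from peroxide-induced death in the single-dose screen, raw or plate-pattern-corrected value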;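 also: 0% = DMSO wells with peroxide and 100% = DMSO wells without peroxide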
hiPSC survival: enhancers of single-cell hiPSC survival, primary screen, ATPlite luminescence; 100% = ROCK inhibitor wells, 0% = DMSO; survival enhancement, % at 20 µM; 360,000 tested, 0.044% active; AID 602274, 2012; in the data active = survival enhancement above about 18%;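 also: cells exposed to compounds for 16 hours before the ATP read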
ABCB6 inh MLPCN: ABCB6 transporter inhibitors, primary screen, K562-ABCB6 cells, flow cytometry, MLPCN library; 360,000 tested, 0.19% active; K562-ABCB6 porphyrin accumulation, 1 h; stronger effect = lower value; fluorescence ratio to DMSO, % at 10 µM;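 active = fluorescence ratio to DMSO below 75%, the collection mean minus 3 SD; inconclusive = too few cells collected in the well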;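 also: signal is porphyrin accumulated inside mitochondria; 100% equals median channel fluorescence of DMSO control wells; lower ratio means ABCB6 inhibition with less porphyrin fluorescence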
Target sequence (Q9NP58 whole entry, looked up): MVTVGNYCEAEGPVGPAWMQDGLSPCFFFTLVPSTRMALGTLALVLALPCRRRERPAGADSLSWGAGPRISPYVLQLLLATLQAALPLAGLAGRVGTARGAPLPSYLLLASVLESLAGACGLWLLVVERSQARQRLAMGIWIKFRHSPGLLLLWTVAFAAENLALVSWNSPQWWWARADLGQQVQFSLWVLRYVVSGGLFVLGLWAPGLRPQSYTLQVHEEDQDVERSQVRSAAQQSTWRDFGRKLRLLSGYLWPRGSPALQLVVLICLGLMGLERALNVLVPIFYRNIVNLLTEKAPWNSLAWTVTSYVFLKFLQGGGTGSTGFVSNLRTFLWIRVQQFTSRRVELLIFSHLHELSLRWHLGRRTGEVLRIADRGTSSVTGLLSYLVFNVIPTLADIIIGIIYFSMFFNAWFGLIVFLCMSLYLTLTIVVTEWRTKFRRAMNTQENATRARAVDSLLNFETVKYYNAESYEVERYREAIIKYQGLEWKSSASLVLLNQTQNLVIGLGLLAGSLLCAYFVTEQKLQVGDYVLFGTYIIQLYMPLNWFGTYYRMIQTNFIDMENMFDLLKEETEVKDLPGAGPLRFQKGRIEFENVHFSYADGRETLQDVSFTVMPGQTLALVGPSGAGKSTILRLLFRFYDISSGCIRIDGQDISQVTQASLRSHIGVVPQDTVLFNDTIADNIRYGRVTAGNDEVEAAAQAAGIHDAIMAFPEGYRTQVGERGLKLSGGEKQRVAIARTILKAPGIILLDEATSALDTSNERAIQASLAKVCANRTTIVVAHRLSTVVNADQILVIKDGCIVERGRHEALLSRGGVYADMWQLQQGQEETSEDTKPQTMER
beta cell repl: inducers of MIN6 beta-cell proliferation, primary screen, ATP luminescence, uHTS. MIN6 cells proliferation, ATPlite luminescence, 48 h; cells starved in 0.2% serum; 100% = growth in 10% serum. proliferation, % at 10 µM. 330,000 tested, 0.29% active;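 active = compounds whose signal lies at least 3.5 SD above the mean of all wells on their plate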;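 also: 0% = DMSO-treated cells in low-serum medium and 100% = 10% serum control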
* hit, by the source's call; i = inactive; ? = inconclusive; . = no result given; + = active, no number.

SMILES	Myeloid diff MLP	Cardio protect	hiPSC survival	ABCB6 inh MLPCN	beta cell repl
COc1ccc(C=Nc2cccc3c(=O)[nH][nH]c(=O)c23)c2ccccc12	i	2	6	97	-4
CCCC(=O)N1CC(=O)Nc2ccc(F)cc2C1c1ccccc1 (centres undefined)	i	4	1	105	0
COc1cc(/C=N/NC(=O)c2cc(C3CC3)[nH]n2)ccc1O	i	4	1	97	-2
COC(=O)CSc1nc(N)c(C#N)c(-c2ccco2)c1C#N	i	43	2	98	-3
Cn1c(=O)c2cc(NC(=O)Nc3cccnc3)ccc2n1Cc1cccc(C(F)(F)F)c1	i	2	-1	95	.
Cc1cc(N2CCOCC2)c2c(N)c(Br)cc(C)c2n1	i	52*	-3	96	5
Cc1cc(SCCOc2ccccc2)nc(N)n1	i	-6	2	98	-1
O=C(NCCN1CCN(C(=O)c2ccccc2Cl)CC1)C(=O)NCc1ccccc1	i	2	0	99	0
COc1ccccc1C(=O)Nc1cccc(S(=O)(=O)N2CCCC2)c1	i	0	0	98	1
CCC(C(=O)Nc1ccccc1OC)n1c(C(=O)OC)cc2ccsc21 (centres undefined)	+	-7	4	127	-3
O=S(=O)(c1ccccc1F)N1CCN(CC(O)c2ccccc2)CC1 (centres undefined)	i	0	-1	97	-2
COc1cc(/C=C2/SC(=O)N(Cc3ccccc3)C2=O)ccc1OCc1ccncc1	i	2	3	96	-2
O=C(N/N=C/c1ccccc1O)c1ccncc1	i	59*	0	103	2
O=c1[nH]c(-c2ccncc2)nc2ccccc12	i	39	-2	100	-3
O=C(NNC(=O)c1ccc(-c2ccccc2)cc1)c1ccccc1	i	-8	0	102	0
Oc1ccc(C2CNCc3sccc32)cc1O (centres undefined)	i	54*	4	98	-8
COc1ccc2c(C)nc(N/C(N)=N/S(=O)(=O)c3ccc(C)cc3)nc2c1	i	-9	-1	93	1
COc1ccc2nc(Nc3ccccc3OC)sc2c1	i	-17	-1	106	-5
CCCCNC(=O)C[C@@H]1C[C@@]2(C(=O)OC)CC(C)(C)CC=C2N(Cc2ccc3c(c2)OCO3)C1=O	i	.	.	.	.
Cc1ccc(S(=O)(=O)N2CCN(C(=O)Cn3nc(C)c([N+](=O)[O-])c3C)CC2)c(C)c1	i	-3	0	98	2
O=C(NNC(=O)c1ncc(Cl)c(Cl)c1Cl)c1ccc(F)cc1	i	78*	0	97	-7
O=C(CCc1nc2ccccc2c(=O)[nH]1)NNC(=O)COc1cccc(F)c1	i	96*	2	86	3
Cc1c2c(nc3c(C(=O)NC4CCCC4)cnn13)CCCC2	i	1	0	90	0
COc1cc(/C=N/NC(=O)c2[nH]nc3c2CCc2ccccc2-3)ccc1O	i	54*	0	98	-2
Cc1cc(Cl)ccc1OCCCC(=O)NNC(=O)c1ccccc1O	i	55*	0	99	-6
SMILES	Myeloid diff MLP	Cardio protect	hiPSC survival	ABCB6 inh MLPCN	beta cell repl
O=C(CSc1nc2ccccc2o1)NCc1n[nH]c(=O)c2ccccc12	i	57*	1	97	1
CCCn1c(O)c2ccc(C(=O)N=NC(=O)c3cccnc3)cc2c1O	i	5	-1	93	1
CN1CCN(c2cc(N3CCN(C(=O)c4ccco4)CC3)c3c4c(onc24)-c2ccccc2C3=O)CC1	i	15	-1	103	-5
CCc1c(C)nc(SCC(=O)NNC(=O)c2ccco2)[nH]c1=O	+	0	0	104	-1
CCOCCN1CCN(c2c(CC)c(C)nc3cc(-c4cc(OC)cc(OC)c4)nn23)CC1	i	73*	-2	99	-4
Clc1ccc(-c2nc3ccc(Cl)cn3c2Cc2cccc(Cl)c2)cc1	i	-6	-1	91	.
N#C/C=C1/NC(=O)c2ccccc2S1	+	21	-2	107	-6
Cn1nnc2c(C(N)=O)ncn2c1=O	+	2	0	126	-2
CC(C)c1ccc(NC(=O)c2ccc(NS(C)(=O)=O)cc2)cc1	+	-1	2	100	-3
CC(=O)n1nc2nc(C)cc(C)c2c1N	i	7	2	98	-2
CC(=O)N1CCN(c2ccccc2NC(=O)c2ccc(-c3cccc([N+](=O)[O-])c3)o2)CC1	i	79*	-1	96	0
CCOC(=O)CSc1nc(N2CCOCC2)c2c(c1C#N)CC(C)(C)OC2	i	5	-1	101	1
O=Cc1ccc(OCc2cccc(C(F)(F)F)c2)cc1O	i	68*	1	97	-5
CCc1ccc2nc3nc(C)cc(C)c3c(N)c2c1	+	-9	-1	122	-4
COc1ccc(-c2ccc3c(c2)S(=O)(=O)c2cccc(C(=O)N4CCN(c5ccccn5)CC4)c2C3=O)cc1OC	i	88*	2	98	.
CCN(CC)c1ccc(NC(=O)CSC(=O)c2ccccc2)cc1	+	-4	-2	90	-6
COC(=O)c1ccc2nc(-c3cccc(Cl)c3)c(Cc3ccccc3OC)n2c1	i	4	-1	95	.
O=C(OCc1cc(=O)n2ccsc2n1)c1ccc(O)cc1O	i	64*	0	96	1
CCN1CCN(CCNC(=O)c2ccc(/C=C3/Sc4ccccc4N(Cc4ccccc4C)C3=O)cc2)CC1	+	-24	0	105	.
N#Cc1c(-c2ccccc2)c(-c2ccccc2)nn(CC(=O)NNC(=O)Nc2ccc(Cl)cc2)c1=O	i	-2	-1	101	-4
CC1CCCN(C(=O)c2cc3c(-c4ccc(Cl)cc4)nn(C)c3s2)C1 (centres undefined)	+	0	5	105	-2
CCOc1ccc(NS(=O)(=O)c2ccc(OCC)c3ncccc23)cc1	+	-8	5	95	-1
COCCNC(=O)c1sc2nc(-c3ccccc3)cn2c1C	i	3	0	95	3
C#CCOCCOCCOCCNc1nc(N2CCN(C(=O)[C@H]([C@@H](C)CC)n3cc(CCCCN)nn3)CC2)nc(N2CCN(C(=O)[C@H](CCCCN)n3cc(CC(C)O)nn3)CC2)n1 (some centres undefined)	+	1	-1	100	-3
COC(=O)c1cc(OC)c(OC)cc1N	i	11	-4	102	2

From PubChem
